This is an account of results in the supplement of paper PMC10849652.

The full data set covers some 7,900 targets. This sample favours those with a hit. About 0.6% of all pairs of compound and target were hits. A number with no mark means an inactive call.

UniProt Q49A26, sequence (Q49A26 whole entry, looked up): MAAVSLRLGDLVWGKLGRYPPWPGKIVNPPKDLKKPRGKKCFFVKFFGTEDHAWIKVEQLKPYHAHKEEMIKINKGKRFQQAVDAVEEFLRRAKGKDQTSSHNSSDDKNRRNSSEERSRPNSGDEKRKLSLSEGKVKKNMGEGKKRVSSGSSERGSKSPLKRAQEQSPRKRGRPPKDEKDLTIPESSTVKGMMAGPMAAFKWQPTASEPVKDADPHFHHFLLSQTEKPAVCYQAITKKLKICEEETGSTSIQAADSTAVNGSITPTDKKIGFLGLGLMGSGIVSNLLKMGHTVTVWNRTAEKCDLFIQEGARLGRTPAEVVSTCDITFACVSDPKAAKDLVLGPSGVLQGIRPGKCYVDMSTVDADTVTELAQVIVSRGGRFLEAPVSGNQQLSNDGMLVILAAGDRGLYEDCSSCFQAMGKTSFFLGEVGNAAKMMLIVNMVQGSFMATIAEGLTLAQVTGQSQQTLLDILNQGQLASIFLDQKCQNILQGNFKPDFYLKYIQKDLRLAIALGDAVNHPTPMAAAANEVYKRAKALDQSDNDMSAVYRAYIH
UniProt Q01628, sequence (Q01628 whole entry, looked up): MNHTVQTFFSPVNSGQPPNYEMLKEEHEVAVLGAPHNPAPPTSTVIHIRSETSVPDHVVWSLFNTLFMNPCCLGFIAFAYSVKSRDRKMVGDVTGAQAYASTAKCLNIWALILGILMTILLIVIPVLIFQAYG
UniProt Q92917, sequence (Q92917 whole entry, looked up): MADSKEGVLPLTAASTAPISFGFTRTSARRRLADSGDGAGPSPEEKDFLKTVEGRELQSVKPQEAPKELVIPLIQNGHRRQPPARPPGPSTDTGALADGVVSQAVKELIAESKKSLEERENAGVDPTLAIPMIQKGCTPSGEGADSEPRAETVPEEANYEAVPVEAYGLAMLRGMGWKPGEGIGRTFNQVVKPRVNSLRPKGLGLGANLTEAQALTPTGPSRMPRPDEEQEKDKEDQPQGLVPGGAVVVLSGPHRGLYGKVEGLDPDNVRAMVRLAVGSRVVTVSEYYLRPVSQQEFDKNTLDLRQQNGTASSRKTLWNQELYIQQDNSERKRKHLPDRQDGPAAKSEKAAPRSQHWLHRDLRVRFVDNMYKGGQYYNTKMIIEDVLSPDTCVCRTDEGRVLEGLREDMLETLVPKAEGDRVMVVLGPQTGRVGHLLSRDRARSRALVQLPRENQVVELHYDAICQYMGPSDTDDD
UniProt P07686, sequence (P07686 whole entry, looked up): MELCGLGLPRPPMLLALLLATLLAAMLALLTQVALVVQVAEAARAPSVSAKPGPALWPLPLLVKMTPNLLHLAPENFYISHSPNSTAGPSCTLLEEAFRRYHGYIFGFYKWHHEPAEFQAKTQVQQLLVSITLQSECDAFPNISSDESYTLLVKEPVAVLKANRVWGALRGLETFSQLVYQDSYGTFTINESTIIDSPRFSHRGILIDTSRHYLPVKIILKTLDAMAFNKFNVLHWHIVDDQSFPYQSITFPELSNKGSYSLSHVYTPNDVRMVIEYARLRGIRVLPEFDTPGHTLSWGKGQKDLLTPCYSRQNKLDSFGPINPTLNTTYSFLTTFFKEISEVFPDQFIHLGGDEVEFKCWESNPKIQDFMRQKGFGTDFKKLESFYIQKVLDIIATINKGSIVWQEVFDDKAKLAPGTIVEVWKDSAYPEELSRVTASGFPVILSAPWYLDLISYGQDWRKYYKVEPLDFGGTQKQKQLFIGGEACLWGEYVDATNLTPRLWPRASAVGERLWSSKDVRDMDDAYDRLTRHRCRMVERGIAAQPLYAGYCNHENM
UniProt P05114, sequence (P05114 whole entry, looked up): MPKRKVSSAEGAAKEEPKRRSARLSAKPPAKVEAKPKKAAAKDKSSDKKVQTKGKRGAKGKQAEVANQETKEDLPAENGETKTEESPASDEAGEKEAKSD
UniProt Q00688, sequence (Q00688 whole entry, looked up): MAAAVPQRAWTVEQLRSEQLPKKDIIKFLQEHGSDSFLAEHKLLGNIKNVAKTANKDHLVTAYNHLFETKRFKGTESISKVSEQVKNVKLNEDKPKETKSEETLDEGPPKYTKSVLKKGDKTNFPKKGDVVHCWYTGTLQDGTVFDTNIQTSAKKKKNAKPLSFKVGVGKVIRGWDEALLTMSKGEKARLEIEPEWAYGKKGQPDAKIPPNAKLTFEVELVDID
UniProt Q00403, sequence (Q00403 whole entry, looked up): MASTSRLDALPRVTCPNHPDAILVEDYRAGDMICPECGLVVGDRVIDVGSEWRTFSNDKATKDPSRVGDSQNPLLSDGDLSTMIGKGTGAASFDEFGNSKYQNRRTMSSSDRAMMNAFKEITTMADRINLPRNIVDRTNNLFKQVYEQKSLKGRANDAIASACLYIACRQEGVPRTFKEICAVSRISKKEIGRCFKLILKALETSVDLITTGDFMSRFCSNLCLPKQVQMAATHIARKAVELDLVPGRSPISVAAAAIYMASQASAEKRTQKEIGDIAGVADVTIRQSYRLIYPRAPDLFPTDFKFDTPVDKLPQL
UniProt P13807, sequence (P13807 whole entry, looked up): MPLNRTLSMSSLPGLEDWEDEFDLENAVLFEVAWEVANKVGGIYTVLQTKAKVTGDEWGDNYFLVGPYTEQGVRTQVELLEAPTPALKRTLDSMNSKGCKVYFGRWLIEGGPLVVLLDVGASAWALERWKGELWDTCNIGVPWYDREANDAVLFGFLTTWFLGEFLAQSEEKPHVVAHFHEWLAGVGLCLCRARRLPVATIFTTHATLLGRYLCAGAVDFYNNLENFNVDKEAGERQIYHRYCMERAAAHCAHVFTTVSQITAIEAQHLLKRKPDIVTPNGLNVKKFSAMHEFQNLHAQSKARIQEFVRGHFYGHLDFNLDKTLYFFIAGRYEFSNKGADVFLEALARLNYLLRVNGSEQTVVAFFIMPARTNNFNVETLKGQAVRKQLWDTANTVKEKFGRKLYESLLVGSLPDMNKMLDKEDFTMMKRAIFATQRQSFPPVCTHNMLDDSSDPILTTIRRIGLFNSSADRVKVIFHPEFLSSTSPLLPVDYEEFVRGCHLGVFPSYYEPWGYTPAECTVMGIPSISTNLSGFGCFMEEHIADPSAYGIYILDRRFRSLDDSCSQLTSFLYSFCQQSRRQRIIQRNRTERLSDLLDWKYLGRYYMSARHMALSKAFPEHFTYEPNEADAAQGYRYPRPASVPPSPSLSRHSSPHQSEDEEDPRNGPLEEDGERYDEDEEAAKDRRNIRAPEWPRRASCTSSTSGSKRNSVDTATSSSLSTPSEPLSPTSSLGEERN
UniProt P23327, sequence (P23327 whole entry, looked up): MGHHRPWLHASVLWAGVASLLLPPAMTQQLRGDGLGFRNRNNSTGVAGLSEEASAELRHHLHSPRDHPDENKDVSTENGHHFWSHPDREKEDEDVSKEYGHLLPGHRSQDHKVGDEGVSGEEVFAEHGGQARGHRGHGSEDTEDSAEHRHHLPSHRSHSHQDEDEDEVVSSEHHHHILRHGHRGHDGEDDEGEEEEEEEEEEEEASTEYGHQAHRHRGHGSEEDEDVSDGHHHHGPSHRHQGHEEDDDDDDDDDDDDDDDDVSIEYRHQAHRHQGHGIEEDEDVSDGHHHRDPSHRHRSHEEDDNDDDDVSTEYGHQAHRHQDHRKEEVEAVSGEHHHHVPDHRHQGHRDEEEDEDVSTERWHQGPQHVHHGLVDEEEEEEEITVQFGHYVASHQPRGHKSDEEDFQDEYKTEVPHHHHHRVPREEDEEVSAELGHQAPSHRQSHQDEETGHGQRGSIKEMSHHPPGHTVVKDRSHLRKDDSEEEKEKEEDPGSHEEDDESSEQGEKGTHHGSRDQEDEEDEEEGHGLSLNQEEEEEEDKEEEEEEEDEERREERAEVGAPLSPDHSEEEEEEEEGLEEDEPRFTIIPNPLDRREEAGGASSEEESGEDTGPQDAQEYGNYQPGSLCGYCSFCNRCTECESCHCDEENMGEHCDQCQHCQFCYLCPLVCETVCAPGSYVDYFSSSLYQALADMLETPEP
UniProt P22570, sequence (P22570 whole entry, looked up): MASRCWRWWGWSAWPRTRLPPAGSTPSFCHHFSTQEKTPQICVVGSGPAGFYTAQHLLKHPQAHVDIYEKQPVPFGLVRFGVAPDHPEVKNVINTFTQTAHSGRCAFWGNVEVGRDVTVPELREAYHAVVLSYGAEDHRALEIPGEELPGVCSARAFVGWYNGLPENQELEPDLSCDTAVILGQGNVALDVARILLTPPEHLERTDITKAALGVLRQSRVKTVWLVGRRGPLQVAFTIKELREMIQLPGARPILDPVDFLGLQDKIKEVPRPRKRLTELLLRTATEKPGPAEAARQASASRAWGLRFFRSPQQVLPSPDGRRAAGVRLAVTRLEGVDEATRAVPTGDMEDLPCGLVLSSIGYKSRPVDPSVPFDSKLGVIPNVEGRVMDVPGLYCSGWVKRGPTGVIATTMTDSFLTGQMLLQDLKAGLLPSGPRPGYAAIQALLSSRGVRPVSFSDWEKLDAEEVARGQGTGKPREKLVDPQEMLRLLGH
UniProt Q9NZC3, sequence (Q9NZC3 whole entry, looked up): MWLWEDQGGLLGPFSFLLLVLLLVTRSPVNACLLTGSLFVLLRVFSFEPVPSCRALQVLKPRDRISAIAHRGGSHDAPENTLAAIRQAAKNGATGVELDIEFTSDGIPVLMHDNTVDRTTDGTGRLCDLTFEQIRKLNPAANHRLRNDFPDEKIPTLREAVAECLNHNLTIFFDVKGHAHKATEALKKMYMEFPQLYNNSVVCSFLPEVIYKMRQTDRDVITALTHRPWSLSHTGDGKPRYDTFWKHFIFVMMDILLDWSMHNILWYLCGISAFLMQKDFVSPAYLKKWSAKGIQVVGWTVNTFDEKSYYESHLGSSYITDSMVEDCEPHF
UniProt Q53GQ0, sequence (Q53GQ0 whole entry, looked up): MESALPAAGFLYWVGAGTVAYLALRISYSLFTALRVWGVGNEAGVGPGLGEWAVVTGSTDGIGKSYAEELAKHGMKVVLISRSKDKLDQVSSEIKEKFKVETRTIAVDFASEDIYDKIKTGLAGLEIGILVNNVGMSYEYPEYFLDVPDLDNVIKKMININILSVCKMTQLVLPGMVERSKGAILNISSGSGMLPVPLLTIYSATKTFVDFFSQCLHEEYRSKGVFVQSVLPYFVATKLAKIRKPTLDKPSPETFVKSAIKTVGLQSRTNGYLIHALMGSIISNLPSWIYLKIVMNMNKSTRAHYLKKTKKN

Compound in the first experiment: CNC(=O)C1=CC=CC=C1NC2=NC(=NC=C2Cl)NC3=C(C=C(C=C3)N4CCOCC4)OC
Description: log2 fold change, soluble protein after heating vs DMSO (PISA); higher = thermal stabilisation; K562 cells, 10 uM, 30 min; active = over 0.2 and 3.5 SD of the protein, either way, in both replicates (recomputed). Summed up: (§1)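 For each measurement, 10 μM compound was applied for 30 min to K562 cells at 2×10^6 cells/mL. Aliquots were heated for 3 min across 48°C-58°C, pooled, and extracted in PBS with 0.5% NP-40 at 4°C; the supernatant after 21,000xg for 90 min was soluble protein. This was quantified by TMTpro 16plex LC-MS/MS with channel sums equalised, and thermal stability was reported relative to control samples from duplicates, on a log2 fold-change scale.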
Consider HMGN1 (UniProt P05114), for which the log2 fold change was 0.03.
With FKBP3 (UniProt Q00688), the log2 fold change was 0.
For the target GDE1 (UniProt Q9NZC3), the log2 fold change is -0.003.
HRC (UniProt P23327): the log2 fold change was 0.009.
On to HEXB (UniProt P07686), for which the log2 fold change was 0.017.
On the same count and under the same terms, the same measure for GYS1 (UniProt P13807): 0.107; for FDXR isoform 7 (UniProt P22570): -0.012.
Same read-out and setting: in the case of GTF2B (UniProt Q00403) it was -0.013.
In the case of GLYR1 (UniProt Q49A26), the log2 fold change is 0.021.
On to GPKOW (UniProt Q92917), for which the log2 fold change was -0.107.
With IFITM3 (UniProt Q01628), the log2 fold change was 0.044.
On to GALC (UniProt P54803), for which the log2 fold change was -0.003.

Compound in another experiment: CNC(=O)c1ccc(Nc2ncc(C(F)(F)F)c(NCc3nccnc3N(C)S(C)(=O)=O)n2)cc1 [defactinib]
Described as above. Summed up: as §1
On to FHOD1 (UniProt Q9Y613), for which the log2 fold change is -0.042.
Consider GLB1 (UniProt P16278), for which the log2 fold change is 0.004.
For the target HDGFL2 (UniProt Q7Z4V5), the log2 fold change was -0.07.
FYB1 isoform 3 (UniProt O15117): the log2 fold change was -0.112.
GSTT1 (UniProt P30711): the log2 fold change was -0.027.
As for HEXA (UniProt P06865), the log2 fold change was -0.008.
In the case of GLUL (UniProt P15104), the log2 fold change was 0.036.
HS1BP3 (UniProt Q53T59): the log2 fold change was -0.066.
On to ICMT (UniProt O60725), for which the log2 fold change is -0.034.
In the case of HNRNPH2 (UniProt P55795), the log2 fold change was -0.173.
Consider GGA2 (UniProt Q9UJY4), for which the log2 fold change is 0.025.
As to GBA2 (UniProt Q9HCG7), the log2 fold change is -0.07.
Regarding HK2 (UniProt P52789), the log2 fold change is -0.08.
Turning to GMEB2 (UniProt Q9UKD1), the log2 fold change was -0.156.
As to IFRD1 (UniProt O00458), the log2 fold change was -0.003.
Take GAK (UniProt O14976): the log2 fold change is 0.658.
For HDAC7 isoform 5 (UniProt Q8WUI4), the log2 fold change is -0.011.
Still for that read-out and setting: the same measure for HNRNPUL1 (UniProt Q9BUJ2): 0.018; for HSD17B12 (UniProt Q53GQ0): -0.024.
Regarding GBF1 (UniProt Q92538), the log2 fold change is -0.031.
As for HSPA8 (UniProt E9PN89), the log2 fold change is 0.044.
For the target GOLGB1 isoform 2 (UniProt Q14789), the log2 fold change was 0.
Regarding GLRX3 (UniProt O76003), the log2 fold change is -0.091.
As to HMGN1 (UniProt P05114), the log2 fold change is 0.09.
As for FKBP3 (UniProt Q00688), the log2 fold change is -0.024.
With GDE1 (UniProt Q9NZC3), the log2 fold change is -0.017.
For HRC (UniProt P23327), the log2 fold change is -0.011.
Same read-out and setting: in the case of HEXB (UniProt P07686) it was -0.002; in that of GYS1 (UniProt P13807), 0.057; in that of FDXR isoform 7 (UniProt P22570), -0.115.
Consider GTF2B (UniProt Q00403), for which the log2 fold change was -0.144.
As for GLYR1 (UniProt Q49A26), the log2 fold change was -0.029.
For the target GPKOW (UniProt Q92917), the log2 fold change was -0.178.
As for IFITM3 (UniProt Q01628), the log2 fold change was -0.165.
The same measure, in the same setting: in the case of GALC (UniProt P54803) it was 0.017.

Compound in a further experiment: CNCc1ccc(-c2[nH]c3cc(F)cc4c3c2CCNC4=O)cc1 [rucaparib]
Described as above. Summed up: as §1
Turning to FHOD1 (UniProt Q9Y613), the log2 fold change is 0.442.
Turning to GLB1 (UniProt P16278), the log2 fold change was 0.
In the case of HDGFL2 (UniProt Q7Z4V5), the log2 fold change was -0.051.
Still for that read-out and setting: in the case of FYB1 isoform 3 (UniProt O15117) it was 0.028; in that of GSTT1 (UniProt P30711), 0.028.
In the case of HEXA (UniProt P06865), the log2 fold change was -0.07.
On the same count and under the same terms, in the case of GLUL (UniProt P15104) it was -0.039; in that of HS1BP3 (UniProt Q53T59), -0.038.
Same read-out and setting: in the case of ICMT (UniProt O60725) it was 0.037; in that of HNRNPH2 (UniProt P55795), 0.002.
For the target GGA2 (UniProt Q9UJY4), the log2 fold change is -0.064.
For GBA2 (UniProt Q9HCG7), the log2 fold change was -0.266.
The same measure, in the same setting: in the case of HK2 (UniProt P52789) it was -0.011; in that of GMEB2 (UniProt Q9UKD1), 0.275 (active).
Regarding IFRD1 (UniProt O00458), the log2 fold change is -0.46 (active).
Consider GAK (UniProt O14976), for which the log2 fold change was 0.237.
Same read-out and setting: in the case of HDAC7 isoform 5 (UniProt Q8WUI4) it was -0.033.
Take HNRNPUL1 (UniProt Q9BUJ2): the log2 fold change was 0.075.
The same measure, in the same setting: in the case of HSD17B12 (UniProt Q53GQ0) it was -0.043; in that of GBF1 (UniProt Q92538), 0.044.
HSPA8 (UniProt E9PN89): the log2 fold change was 0.101.
For GOLGB1 isoform 2 (UniProt Q14789), the log2 fold change is 0.02.
As to GLRX3 (UniProt O76003), the log2 fold change was -0.063.
Still for that read-out and setting: in the case of HMGN1 (UniProt P05114) it was 0.043; in that of FKBP3 (UniProt Q00688), -0.052; in that of GDE1 (UniProt Q9NZC3), 0.009.
For HRC (UniProt P23327), the log2 fold change is 0.01.
On to HEXB (UniProt P07686), for which the log2 fold change was -0.078.
GYS1 (UniProt P13807): the log2 fold change is 0.077.
Turning to FDXR isoform 7 (UniProt P22570), the log2 fold change is -0.035.
As to GTF2B (UniProt Q00403), the log2 fold change is -0.017.
As for GLYR1 (UniProt Q49A26), the log2 fold change is 0.211.
As for GPKOW (UniProt Q92917), the log2 fold change was -0.036.
Still for that read-out and setting: in the case of IFITM3 (UniProt Q01628) it was 0.093; in that of GALC (UniProt P54803), -0.091.
